# Reference: PubChem BioAssay (NCATS)
# Values joined by “and” are separate entries in the source; they are usually repeats but may differ in a detail not shown here. Identical values can stand only once. Records with an inconclusive call do not appear. A call without a number means that no potency is given here. Where a structure was tested more than once in an assay, its records may differ in their call. Active and inactive are the calls of the source. Calls come from the whole dose curve; as a rule, active = well fitted curve in the direction sought with a large enough effect; inconclusive = small, poorly fitted or top-dose-only effect, or another doubt; inactive = no such curve, though single readings can be large; an effect the other way counts as inactive or inconclusive.
# What was measured:
# [1] = qHTS Assay for Identifying Gametocytocidal Compounds (AID 743244); note: potency is the fitted concentration of half-maximal effect;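 for max response: actives lower the fluorescent signal which means gametocytes are killed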; conditions: P. falciparum 3D7 stage III-V gametocytes, alamarBlue, 72 h; max response: stronger effect = lower value
# Procedure, shortened: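 3D7 gametocytes, stages III–V, 20,000/well; cpd 72 h, 37 °C/5% CO2; + alamarBlue 24 h; fluor. Ex 525/Em 598.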
# [2] = qHTS assay to identify small molecule inhibitors of chordoma cells - UCH-1 (AID 1259355); note: nearly all actives have a fitted effect of over 55% in size
# Procedure, shortened: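 Luminescent ATP read-out (CellTiter-Glo, 30min at room temperature) measured viability of UCH-1 cells exposed for 48hr to test drugs at 15 concentrations, co-dosed with a five-agent combination of auranofin, camptothecin, doxorubicin, rubitecan and topotecan.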
# [3] = qHTS assay to identify small molecule inhibitors of chordoma cells - UCH-2 (AID 1259356); note: series mostly up to about 46 µM
# [4] = P-glycoprotein substrates identified in KB-8-5-11 adenocarcinoma cell line, qHTS therapeutic library screen (AID 1346987); conditions: outcome: dose series up to 44.5 µM unless noted; note: nearly all actives have a fitted effect of over 65% in size; note: potency is the fitted concentration of half-maximal effect
# Procedure, shortened: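 KB-8-5-11: colchicine-selected sub-line of KB-3-1 over-expressing P-gp; assay medium lacked colchicine. 72 h drug exposure at 37 degree C, CellTiter-Glo.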
# [5] = qHTS assay for cell viability of the p53RE-bla HCT-116 cell line (AID 743292); note: nearly all actives have a fitted effect of over 55% in size
# Procedure, shortened: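 CellSensor p53RE-bla HCT-116 cells (4,000/well) pre-incubated 5 h at 37 C, then exposed to compounds in DMSO for 16 h at 37 C. Viability read as ATP content by CellTiter-Glo luminescence after 30 min at room temperature.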
# [6] = qHTS assay for cell viability of HEK293 cells (AID 743288); conditions: ATP luminescence (CellTiter-Glo), 18 h; max response: stronger effect = lower value; note: nearly all actives have a fitted effect of over 50% in size
# Procedure, shortened: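 Total intracellular ATP, measured with a luciferase-coupled reagent, indicates the number of viable HEK293 cells. Exposure to test chemicals lasts 18 h at 37 C in 1,536-well format at 2,000 cells/well.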
Compound,max response [1],Potency [2],Potency [3],Potency [4],Potency [1],outcome [5],max response [6]
C=C1[C@@H]2CC[C@@H](C2)C1(C)C,-12.4% (inactive),inactive,inactive,inactive,–,–,–
NCC(O)CC(=O)O (configuration not stated),10.8% (inactive),inactive,inactive,inactive,–,–,–
S=C=Nc1ccc(N=C=S)cc1,-17.1% (inactive),inactive,inactive,inactive,–,–,–
O=C1c2ccccc2C(=O)C1c1ccc(F)cc1,5.59% (inactive),inactive,inactive,inactive,–,–,–
C[C@@H](O)[C@H]1C(=O)N2C(C(=O)[O-])=C(SC3Cn4cnc[n+]4C3)[C@H](C)[C@H]12 (some centres not stated),-4.53% (inactive),inactive,inactive,inactive,–,–,–
CNCC(=O)N[C@@H](CCCN=C(N)N)C(=O)N[C@H](C(=O)N[C@@H](Cc1ccc(O)cc1)C(=O)N[C@H](C(=O)N[C@@H](Cc1cnc[nH]1)C(=O)N1CCC[C@H]1C(=O)N[C@@H](C)C(=O)O)C(C)C)C(C)C,5.17% (inactive),inactive,inactive,inactive,–,–,–
CCCCC/C=C\CCC(=O)N[C@H]1[C@H](Oc2c3cc4cc2Oc2ccc(cc2Cl)[C@@H](O[C@@H]2O[C@H](CO)[C@@H](O)[C@H](O)[C@H]2NC(C)=O)[C@@H]2NC(=O)[C@H](NC(=O)[C@@H]4NC(=O)[C@H]4NC(=O)[C@@H](Cc5ccc(c(Cl)c5)O3)NC(=O)[C@H](N)c3ccc(O)c(c3)Oc3cc(O)cc4c3)c3ccc(O)c(c3)-c3c(O[C@H]4O[C@H](CO)[C@@H](O)[C@H](O)[C@@H]4O)cc(O)cc3[C@@H](C(=O)O)NC2=O)O[C@H](CO)[C@@H](O)[C@@H]1O,-6.11% (inactive),inactive,inactive,inactive,–,–,–
CCOC(=O)[C@H](CS)NCCN[C@@H](CS)C(=O)OCC,2.46% (inactive),inactive,inactive,inactive,–,–,–
CC12CCC(C[N+](C)(CCC[N+](C)(C)C)C1)C2(C)C (configuration not stated),-4.18% (inactive),inactive,inactive,inactive,–,–,–
Cc1ncc(C[n+]2csc(CCOP(=O)(O)OP(=O)(O)O)c2C)c(N)n1,0.908% (inactive),inactive,inactive,inactive,–,–,–
C=Cc1ccc(S(=O)(=O)O)cc1,-6.42% (inactive),inactive,inactive,inactive,–,–,–
c1ccc2cc(C3=NCCN3)ccc2c1,5.29% (inactive),inactive,inactive,inactive,–,–,–
CCCCCCCCCCCC(=O)N(CCO)CCO,11.9% (inactive),inactive,inactive,inactive,–,–,–
Cc1c(C)c2c(c(C)c1OC(=O)CCC(=O)O)CC[C@@](C)(CCC[C@H](C)CCC[C@H](C)CCCC(C)C)O2,-1.05% (inactive),inactive,inactive,inactive,–,–,–
CCCOc1cc(N)ccc1C(=O)OCCN(CC)CC,-20.2% (inactive),inactive,inactive,inactive,–,–,–
CN(C)C=Nc1c(I)cc(I)c(CCC(=O)O)c1I,14.5% (inactive),inactive,inactive,inactive,–,–,–
C[C@@H]1NC(=O)[C@@H](N)CNC(=O)[C@H](C2CCNC(N)=N2)NC(=O)/C(=C/NC(N)=O)NC(=O)[C@H](CNC(=O)C[C@@H](N)CCCN)NC1=O (some centres not stated),0.778% (inactive) and -5.05% (inactive),inactive,inactive,inactive,–,–,–
NC[C@@H]1O[C@H](O[C@H]2[C@@H](O)[C@H](O[C@@H]3[C@@H](O)[C@H](N)C[C@H](N)[C@H]3O[C@H]3O[C@H](CO)[C@@H](O)[C@H](O)[C@H]3N)O[C@@H]2CO)[C@H](N)[C@@H](O)[C@@H]1O,20.3% (inactive),inactive,inactive,inactive,–,–,–
CNC(=O)C[C@@H](N)C(=O)N[C@@H](C(=O)N[C@@H]1C(=O)N2[C@@H]1SC(C)(C)[C@@H]2C(=O)O)c1ccc(O)cc1,-4.28% (inactive),inactive,inactive,inactive,–,–,–
COC(=O)CCC[N+](C)(C)C,-8.11% (inactive),inactive,inactive,inactive,–,–,–
O=C(O[C@H]1CN2CCC1CC2)N1CCc2ccccc2[C@@H]1c1ccccc1,5.85% (inactive),inactive,inactive,inactive,–,–,–
NC(=O)[C@@H]1C[C@]2(NC(=O)NC2=O)c2cc(F)ccc2O1,-13.1% (inactive),inactive,inactive,inactive,–,–,–
O=C(O)c1ccc(NC(=O)[C@H](Cc2ccc(O)cc2)NC(=O)c2ccccc2)cc1,0.0398% (inactive),inactive,inactive,inactive,–,–,–
COC(=O)[C@@H](N)CS,0.957% (inactive),inactive,inactive,inactive,–,–,–
CC(=C\c1ccccc1)/C=C1/SC(=S)N(CC(=O)O)C1=O,8.93% (inactive),inactive,inactive,inactive,–,–,–
CC1CS(=O)(=O)CCN1/N=C/c1ccc([N+](=O)[O-])o1 (configuration not stated),–,inactive,inactive,inactive,14.1 µM (active),–,–
CCCCCCOC(=O)c1cccnc1,30.2% (inactive),inactive,inactive,inactive,–,–,–

Compound,max response [1],Potency [2],Potency [3],Potency [4],Potency [1],outcome [5],max response [6]
COc1c(O[C@@H]2O[C@H](CO)[C@@H](O)[C@H](O)[C@H]2O)cc2c(c1OC)-c1ccc(SC)c(=O)cc1[C@@H](NC(C)=O)CC2,22% (inactive),inactive,inactive,inactive,–,–,–
CC1C(=O)CC2C3(C)CCC2(C(C)C(=O)O)C(=O)C13 (configuration not stated),-7.97% (inactive),inactive,inactive,inactive,–,–,–
CC(=O)O[C@@H]1CC2CCC1(C)C2(C)C (some centres not stated),7.45% (inactive),inactive,inactive,inactive,–,–,–
O=C(NNCNNC(=O)c1ccncc1)c1ccncc1,16.9% (inactive),inactive,inactive,inactive,–,–,–
CC1CC(OC(=O)C(O)c2ccccc2)CC(C)(C)C1 (configuration not stated),25% (inactive),inactive,inactive,inactive,–,–,–
C=CC[N+]1([C@H]2C[C@H]3[C@@H]4CC[C@H]5C[C@H](O)[C@@H](N6CCOCC6)C[C@]5(C)[C@H]4CC[C@]3(C)[C@H]2OC(C)=O)CCCC1,-0.733% (inactive),inactive,inactive,inactive,–,–,–
FC(F)(F)C(F)(F)C(F)(F)C(F)(F)C(F)(F)F,-2.45% (inactive),inactive,inactive,inactive,–,–,–
CCCCCCCCCCCCCCCC(=O)OC[C@H](COP(=O)([O-])OCC[N+](C)(C)C)OC(=O)CCCCCCCCCCCCCCC,1.23% (inactive),inactive,inactive,inactive,–,–,–
CC[C@@H]1/C=C(\C)C[C@H](C)C[C@H](OC)[C@H]2O[C@@](O)(C(=O)C(=O)N3CCCC[C@H]3C(=O)O[C@H](/C(C)=C/[C@@H]3CC[C@@H](Cl)[C@H](OC)C3)[C@H](C)[C@@H](O)CC1=O)[C@H](C)C[C@@H]2OC,-7.71% (inactive),inactive,inactive,inactive,–,–,–
COc1ccc(C[C@H](C)NC[C@@H](O)c2ccc(O)c(NC=O)c2)cc1,-5.27% (inactive),inactive,inactive,inactive,–,–,–
CN[C@H](CC(C)C)C(=O)N[C@H]1C(=O)N[C@@H](CC(N)=O)C(=O)N[C@H]2C(=O)N[C@H]3C(=O)N[C@H](C(=O)N[C@@H](C(=O)O)c4cc(O)cc(O)c4-c4cc3ccc4O)[C@H](O)c3ccc(c(Cl)c3)Oc3cc2cc(c3O[C@@H]2O[C@H](CO)[C@@H](O)[C@H](O)[C@H]2O[C@H]2C[C@](C)(N)C(O)[C@H](C)O2)Oc2ccc(cc2Cl)[C@H]1O (some centres not stated),3.65% (inactive) and -0.964% (inactive),inactive,inactive,inactive,–,–,–
CC1(C)[C@@H]2CC[C@@]1(C)[C@H](OC(=O)CSC#N)C2,-3.31% (inactive),inactive,inactive,inactive,–,–,–
CC(C)C[C@@H](NC(=O)[C@@H](O)[C@H](N)Cc1ccccc1)C(=O)O,1.84% (inactive),inactive,inactive,inactive,–,–,–
CC(C)(C)c1ccc(CN2CCN(C(c3ccccc3)c3ccc(Cl)cc3)CC2)cc1 (configuration not stated),-2.06% (inactive),inactive,inactive,23.1 µM (active) and inactive,–,–,–
Cc1cc(=O)c(C(=O)N[C@@H](C(=O)N[C@@H]2C(=O)N3C(C(=O)O)=C(CSc4nnnn4C)CS[C@H]23)c2ccc(O)cc2)c[nH]1,-4.61% (inactive),inactive,inactive,inactive,–,–,–
CO[C@H]1C[C@H](O[C@@H]2/C(C)=C/C[C@@H]3C[C@@H](C[C@]4(CC[C@H](C)[C@@H](C5CCCCC5)O4)O3)OC(=O)[C@@H]3C=C(C)/C(=N/O)[C@H]4OC/C(=C\C=C\[C@@H]2C)[C@]43O)O[C@@H](C)[C@@H]1O,-14.2% (inactive),inactive,inactive,inactive,–,–,–
C=CC(=O)O,-1.82% (inactive),inactive,inactive,inactive,–,–,–
COC(=O)c1ccccc1O,3.79% (inactive),inactive,inactive,inactive,–,inactive,–
CC/C=C\C/C=C\C/C=C\CCCCCCCC(=O)O,13.1% (inactive),inactive,inactive,inactive,–,inactive,–
O=P(O)(O)O,-3.37% (inactive),inactive,inactive,inactive,–,inactive,-7.47% (inactive)
OC[C@H]1O[C@@](CO)(O[C@H]2O[C@H](CO)[C@@H](O)[C@H](O)[C@H]2O)[C@@H](O)[C@@H]1O,6.47% (inactive),inactive,inactive,inactive,–,inactive,-4.31% (inactive)
O=C1CCC(c2ccccc2)(C2CCN(Cc3ccccc3)CC2)C(=O)N1 (configuration not stated),0.775% (inactive),inactive,inactive,inactive,–,–,–
CC(C)CCCCCCc1ccc(O)cc1,9.95% (inactive),inactive,inactive,inactive,–,inactive,–
Nc1ncnc2c1ncn2[C@H]1CC[C@@H](CO)O1,-3.96% (inactive),inactive,inactive,inactive,–,inactive,–
OCl,13.5% (inactive),inactive,inactive,inactive,–,inactive,–
Cc1ccc(S(=O)(=O)O)cc1C,1.6% (inactive),inactive,inactive,inactive,–,inactive,–
